# Results filed as inconclusive are left out. Active and inactive are the calls of the source. Calls come from the whole dose curve; as a rule, active = well fitted activation curve with a large enough effect in the main read-out, with a control signal flat (not every such curve was filed as active); inconclusive = small, poorly fitted or top-dose-only effect, or effect the other way, or a change in a side signal; inactive = flat fitted curve, though single readings scatter.
# Target: 3',5'-cyclic-AMP phosphodiesterase 4B (Homo sapiens) (UniProt Q07343)
# Assay: qHTS Assay for Inhibitors of PDE-IV (AID 607); for activation (PDE inhibition): % of control where 0% means no effect
# Settings: HEK293 ACTOne CNG channel cells, membrane potential fluorescence; series mostly up to 22.9 µM; activation (PDE inhibition): at the top concentration
# How it was run: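 Live HEK293 cells with a modified cyclic nucleotide-gated (CNG) channel report intracellular cAMP via membrane-potential dye fluorescence (ex 535/em 590 nm). Endogenous PDE-IV was targeted. Compounds were tested at up to 22.9 uM final; RO 20-1724 100 uM served as control.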
# Potency is the fitted concentration of half-maximal effect.
# Sequence of 3',5'-cyclic-AMP phosphodiesterase 4B (Homo sapiens) (Q07343 whole entry, looked up): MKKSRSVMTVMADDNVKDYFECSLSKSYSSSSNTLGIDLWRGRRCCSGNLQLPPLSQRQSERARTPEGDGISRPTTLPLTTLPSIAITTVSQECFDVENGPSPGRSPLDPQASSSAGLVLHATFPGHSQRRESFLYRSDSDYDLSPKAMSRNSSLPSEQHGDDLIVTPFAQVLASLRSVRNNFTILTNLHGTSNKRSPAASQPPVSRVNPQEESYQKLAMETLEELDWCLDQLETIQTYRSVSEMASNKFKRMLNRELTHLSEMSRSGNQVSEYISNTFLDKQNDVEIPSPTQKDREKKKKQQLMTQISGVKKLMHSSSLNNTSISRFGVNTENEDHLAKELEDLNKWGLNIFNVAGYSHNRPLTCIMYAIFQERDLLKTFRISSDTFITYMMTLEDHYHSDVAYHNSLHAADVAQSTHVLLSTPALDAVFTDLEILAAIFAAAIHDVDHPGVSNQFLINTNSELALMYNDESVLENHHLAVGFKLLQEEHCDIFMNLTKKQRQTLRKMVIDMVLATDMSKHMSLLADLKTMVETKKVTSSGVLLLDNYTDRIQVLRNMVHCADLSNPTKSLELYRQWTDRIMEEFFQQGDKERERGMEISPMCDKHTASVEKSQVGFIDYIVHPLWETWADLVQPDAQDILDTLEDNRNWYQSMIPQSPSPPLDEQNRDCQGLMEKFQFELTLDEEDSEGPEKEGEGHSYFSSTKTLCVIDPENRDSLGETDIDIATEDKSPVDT
Structure (SMILES),activation (PDE inhibition),Potency
C=C/C(=C\C)C[C@@H](CC(=O)N[C@@H](CCC(=O)O)CC(=O)O)NC(=O)[C@@H]1CNCC[C@H]1NC(=O)C[C@@H](NC(=O)C[C@H](Cc1ccccc1)NC(=O)[C@@H]1CCCC[C@H]1N)C(C)C,-4.57% (inactive),
NCCC[C@@H](CC(=O)N[C@@H]1CCCC[C@H]1C(=O)N[C@H](CC(=O)N[C@@H](CCC(=O)O)CC(=O)O)Cc1c[nH]c2ccccc12)NC(=O)C[C@H](Cc1ccccc1)NC(=O)[C@@H]1CCCC[C@H]1N,8.15% (inactive),
NCCC[C@@H](CC(=O)N[C@@H]1CCNC[C@H]1C(=O)N[C@H](CC(=O)N[C@@H](CCC(=O)O)CC(=O)O)Cc1c[nH]c2ccccc12)NC(=O)C[C@H](Cc1ccccc1)NC(=O)[C@@H]1CCCC[C@H]1N,-5.18% (inactive),
C[C@@H]1C(=O)O[C@H]2[C@@H](O)[C@@]34[C@H]5C[C@H](C(C)(C)C)[C@@]36[C@H](OC(=O)[C@@H]6O)O[C@@]4(C(=O)O5)[C@@]12O,10.4% (inactive),
CC(C)C[C@@H](CC(=O)N[C@H](CC(=O)N[C@@H]1CCCC[C@H]1C(=O)N[C@H](CC(=O)N[C@@H](CCC(=O)O)CC(=O)O)Cc1ccccc1)C(C)C)NC(=O)[C@@H]1CCCC[C@H]1N,-17.4% (inactive),
C=C(CO)[C@H]1Cc2c(ccc3c2O[C@H]2COc4cc(OC)c(OC)cc4[C@@H]2C3=O)O1,5.76% (inactive),
CC(C)C[C@@H](CC(=O)N[C@@H](CCC(=O)O)CC(=O)O)NC(=O)[C@@H]1CNCC[C@H]1NC(=O)C[C@H](CCCN)NC(=O)C[C@H](Cc1c[nH]c2ccccc12)NC(=O)[C@@H]1CNCC[C@H]1N,-2.39% (inactive),
CC(C)[C@@H](CC(=O)N[C@@H]1CCCC[C@H]1C(=O)N[C@H](CC(=O)N[C@@H](CCC(=O)O)CC(=O)O)Cc1ccccc1)NC(=O)C[C@H](Cc1ccccc1)NC(=O)[C@@H]1CNCC[C@H]1N,-15.4% (inactive),
NCCC[C@@H](CC(=O)N[C@@H]1CCCC[C@H]1C(=O)N[C@H](CC(=O)N[C@@H](CCC(=O)O)CC(=O)O)Cc1ccccc1)NC(=O)C[C@H](Cc1c[nH]c2ccccc12)NC(=O)[C@@H]1CCCC[C@H]1N,-2.7% (inactive),
CC(C)C[C@@H](CC(=O)N[C@H](CC(=O)N[C@@H]1CCCC[C@H]1C(=O)N[C@H](CC(=O)N[C@@H](CCC(=O)O)CC(=O)O)Cc1ccccc1)C(C)C)NC(=O)[C@@H]1CNCC[C@H]1N,-0.95% (inactive),
CC(C)[C@@H](CC(=O)N[C@@H]1CCCC[C@H]1C(=O)N[C@H](CC(=O)N[C@@H](CCC(=O)O)CC(=O)O)Cc1ccccc1)NC(=O)C[C@H](Cc1ccccc1)NC(=O)[C@@H]1CCCC[C@H]1N,-18.1% (inactive),
CC(C)C[C@@H](CC(=O)N[C@H](CC(=O)N[C@@H]1CCNC[C@H]1C(=O)N[C@H](CC(=O)N[C@@H](CCC(=O)O)CC(=O)O)Cc1c[nH]c2ccccc12)C(C)C)NC(=O)[C@@H]1CCCC[C@H]1N,21.1% (inactive),
CN[C@@H]1[C@H](O)[C@H](NC)[C@@H]2O[C@]3(O)C(=O)C[C@@H](C)O[C@H]3O[C@@H]2[C@H]1O,4.77% (inactive),
NCCC[C@@H](CC(=O)N[C@@H]1CCNC[C@H]1C(=O)N[C@H](CC(=O)N[C@@H](CCC(=O)O)CC(=O)O)Cc1ccccc1)NC(=O)C[C@H](Cc1c[nH]c2ccccc12)NC(=O)[C@@H]1CCCC[C@H]1N,2.72% (inactive),
CC(C)C[C@@H](CC(=O)N[C@@H](CCC(=O)O)CC(=O)O)NC(=O)[C@@H]1CCCC[C@H]1NC(=O)C[C@@H](NC(=O)C[C@H](Cc1ccccc1)NC(=O)[C@@H]1CNCC[C@H]1N)C(C)C,-22% (inactive),
CC(C)C[C@@H](CC(=O)N[C@@H](CCCN)CC(=O)N[C@@H]1CCNC[C@H]1C(=O)N[C@H](CC(=O)N[C@@H](CCC(=O)O)CC(=O)O)Cc1c[nH]c2ccccc12)NC(=O)[C@@H]1CCCC[C@H]1N,3.8% (inactive),
NCCC[C@@H](CC(=O)N[C@@H]1CCCC[C@H]1C(=O)N[C@H](CC(=O)N[C@@H](CCC(=O)O)CC(=O)O)Cc1ccccc1)NC(=O)C[C@H](Cc1c[nH]c2ccccc12)NC(=O)[C@@H]1CNCC[C@H]1N,,1580 nM (active)
CC(C)C[C@@H](CC(=O)N[C@@H](CCCN)CC(=O)N[C@@H]1CCNC[C@H]1C(=O)N[C@H](CC(=O)N[C@@H](CCC(=O)O)CC(=O)O)Cc1ccccc1)NC(=O)[C@@H]1CCCC[C@H]1N,4.78% (inactive),
CC(C)C[C@@H](CC(=O)N[C@@H](CCC(=O)O)CC(=O)O)NC(=O)[C@@H]1CCCC[C@H]1NC(=O)C[C@@H](NC(=O)C[C@H](Cc1c[nH]c2ccccc12)NC(=O)[C@@H]1CNCC[C@H]1N)C(C)C,-13.5% (inactive),
NCCC[C@@H](CC(=O)N[C@@H]1CCCC[C@H]1C(=O)N[C@H](CC(=O)N[C@@H](CCC(=O)O)CC(=O)O)Cc1ccccc1)NC(=O)C[C@H](Cc1ccccc1)NC(=O)[C@@H]1CNCC[C@H]1N,13.3% (inactive),
NCCC[C@@H](CC(=O)N[C@@H]1CCNC[C@H]1C(=O)N[C@H](CC(=O)N[C@@H](CCC(=O)O)CC(=O)O)Cc1ccccc1)NC(=O)C[C@H](CO)NC(=O)[C@@H]1CNCC[C@H]1N,5.17% (inactive),
O=C1C[C@H](c2ccccc2)Oc2cc(O)cc(O)c21,14.5% (inactive),
CC(C)C[C@@H](CC(=O)N[C@@H](CCC(=O)O)CC(=O)O)NC(=O)[C@@H]1CCCC[C@H]1NC(=O)C[C@H](CCCN)NC(=O)C[C@H](Cc1c[nH]c2ccccc12)NC(=O)[C@@H]1CCCC[C@H]1N,-23.3% (inactive),
CC(C)C[C@@H](CC(=O)N[C@@H](CCCN)CC(=O)N[C@@H]1CCNC[C@H]1C(=O)N[C@H](CC(=O)N[C@@H](CCC(=O)O)CC(=O)O)CC(C)C)NC(=O)[C@@H]1CCCC[C@H]1N,4.04% (inactive),
CC(C)C[C@@H](CC(=O)N[C@@H](CCC(=O)O)CC(=O)O)NC(=O)[C@@H]1CNCC[C@H]1NC(=O)C[C@H](CCCN)NC(=O)C[C@H](Cc1c[nH]c2ccccc12)NC(=O)[C@@H]1CCCC[C@H]1N,11.6% (inactive),
NCCC[C@@H](CC(=O)N[C@@H]1CCNC[C@H]1C(=O)N[C@H](CC(=O)N[C@@H](CCC(=O)O)CC(=O)O)Cc1ccccc1)NC(=O)C[C@H](Cc1ccccc1)NC(=O)[C@@H]1CCCC[C@H]1N,-3.32% (inactive),
